For six compounds, Potency results are on record in PubChem BioAssay (Tox21).

The nature of assay [1]: Nuclear factor erythroid 2-related factor 2/antioxidant responsive element (Nrf2/ARE) small molecule agonists: qHTS cell viability counter screen in human keratinocytes (AID 1919968; active means well fitted curve in the direction sought with a large enough effect in the repeat runs; an effect the other way counts as inactive or inconclusive; further: nearly all actives have a fitted effect of over 55% in size; further: potency means the concentration at half of the fitted maximal effect). The method, boiled down:
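KeratinoSens HaCaT cells, 1,500/well, preincubated 5 h, then exposed to compounds in DMSO for 23 h at 37 C/5% CO2. Viability read as CellTiter-Fluor fluorescence after 1 h, in the same wells as the ARE-luciferase read.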
For orientation: qHTS replaces the single test concentration by a dilution series.

Assay [2] addresses KiSS-1 receptor (Homo sapiens) (UniProt Q969F8). As to the kind of experiment: Human kisspeptin (KISS1R) small molecule agonists, calcium flux assay in KISS1R-HEK293 cells (AID 1920064; active means well fitted curve in the direction sought with a large enough effect in the repeat runs; an effect the other way counts as inactive or inconclusive). A digest of the protocol:
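HEK293 cells stably expressing human KISS1R were loaded with calcium dye for 1 h at 37 C, then given compound; fluorescence (Ex/Em 480/540) was read kinetically for 3 min. Fifteen concentrations, triplicate.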
A general note: Calcium flux is commonly read through the fluorescence of an indicator in the cells.

A short description of assay [3]: G protein-coupled receptor (GPCR) small molecule agonists, calcium flux assay: HEK293 wild type cell line counter screen (AID 1920065). A digest of the protocol: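 Wild-type HEK293 cells plated 18 h, loaded with calcium dye 1 h at 37 C, then compounds added in agonist mode (ATP as positive control). Kinetic fluorescence Ex/Em 480/540 recorded 3 min at 1 sec intervals; 15 concentrations, triplicate.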

Assay [4] is described as follows: p53 small molecule agonists, cell-based qHTS assay with human liver microsomes (AID 1963577). The method, boiled down: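 p53RE-bla reporter cells were pre-incubated 5 h at 37 C, then treated with compounds plus human liver microsomes (0.5 mg/mL final) and NADPH (0.5 mg/mL final) for 16 h at 37 C. Beta-lactamase activity was read by LiveBLAzer fluorescence after 2 h at room temperature.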

Assay [5] in a line: p53 small molecule agonists, cell-based qHTS assay with rat liver microsomes (AID 1963578). The method, boiled down: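 p53RE-bla cells were exposed to compounds together with rat liver microsomes (0.5 mg/mL final) and NADPH (0.5 mg/mL final) for 16 h at 37 C, then read by LiveBLAzer beta-lactamase fluorescence after 2 h at room temperature.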
Assay [6] can be described thus: p53 small molecule agonists, cell-based qHTS assay with human liver microsomes: qHTS cell viability counter screen (AID 1963579). Further: nearly all actives have a fitted effect of over 45% in size. Further: potency means the concentration at half of the fitted maximal effect. A digest of the protocol:
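p53RE-bla cells (4,000/well) were pre-incubated 5 h at 37 C, then given compounds in DMSO plus human liver microsomes (0.5 mg/mL final) and NADPH (0.5 mg/mL final) for 16 h at 37 C. Viability was read by CellTiter-Glo luminescence.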

Assay [7] can be described thus: p53 small molecule agonists, cell-based qHTS assay with rat liver microsomes: qHTS cell viability counter screen (AID 1963580). Further: nearly all actives have a fitted effect of over 45% in size. The method, boiled down: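 Intracellular ATP, by CellTiter-Glo luminescence, defines viability. HCT-116 p53RE-bla cells, 4,000 per well, were compound-treated in the presence of rat liver microsomes and NADPH for 16 h at 37 C.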
The nature of assay [8]: p53 small molecule agonists, cell-based qHTS assay: qHTS cell viability counter screen (AID 1963581). Further: nearly all actives have a fitted effect of over 45% in size. A digest of the protocol: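 p53RE-bla HCT-116 cells, compounds added 5 h after plating and incubated 16 h at 37 C. Cytotoxicity measured in the same wells as intracellular ATP by CellTiter-Glo luminescence after 30 min at room temperature.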
Assay [9] can be described thus: p53 small molecule agonists, cell-based qHTS assay (AID 1963582; active means well fitted activation curve with a large enough effect in the signal ratio in the repeat runs, not every such curve was filed as active; the % refers to the signal ratio). A digest of the protocol:
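p53RE-bla reporter cells, compounds added in DMSO after 5 h plating, incubated 16 h at 37 C. Beta-lactamase read via 2 h room-temperature LiveBLAzer B/G FRET substrate, fluorescence intensity.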

Assay [10] deals with 5-hydroxytryptamine receptor 2A (Homo sapiens) (UniProt P28223). The assay is described as follows: 5-hydroxytryptamine receptor 2A (HTR2A) small molecule antagonists, cell-based qHTS assay (AID 1963586). Further: nearly all actives have a fitted effect of over 45% in size. Further: potency means the concentration at half of the fitted maximal effect. A digest of the protocol: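 Antagonist-mode intracellular calcium assay: DOI (4 nM) added after 5 min compound pre-incubation at room temperature to dye-loaded HTR2A-CHO cells. Fluorescence followed for 3 min, sampled every second.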
5-hydroxytryptamine receptor 2A (Homo sapiens), sequence (P28223 whole entry, looked up): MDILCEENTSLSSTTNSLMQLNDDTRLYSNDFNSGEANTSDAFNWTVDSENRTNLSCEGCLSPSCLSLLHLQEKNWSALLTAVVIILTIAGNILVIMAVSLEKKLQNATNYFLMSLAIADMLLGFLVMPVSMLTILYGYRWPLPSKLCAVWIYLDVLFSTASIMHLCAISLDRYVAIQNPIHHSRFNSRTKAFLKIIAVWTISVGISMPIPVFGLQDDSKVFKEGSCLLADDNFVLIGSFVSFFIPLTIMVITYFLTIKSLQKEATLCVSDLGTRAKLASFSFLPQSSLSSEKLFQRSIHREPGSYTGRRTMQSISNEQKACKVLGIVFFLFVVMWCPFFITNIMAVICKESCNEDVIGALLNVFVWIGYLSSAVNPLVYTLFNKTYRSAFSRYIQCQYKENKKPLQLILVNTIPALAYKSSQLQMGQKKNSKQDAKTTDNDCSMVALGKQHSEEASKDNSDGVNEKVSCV

Assay [11] shares this target. The assay is described as follows: 5-hydroxytryptamine receptor 2A (HTR2A) small molecule agonists, cell-based qHTS assay (AID 1963587). Further: nearly all actives have a fitted effect of over 30% in size. Further: potency means the concentration at half of the fitted maximal effect. A digest of the protocol: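 Kinetic calcium-flux fluorescence (2 min, 1 sec intervals) after compound addition in agonist mode. HTR2A-CHO cells were cultured 18 h, then dye-loaded 1 h at 37 C.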
The target in assay [12] is Muscarinic acetylcholine receptor M1 (Homo sapiens) (UniProt P11229). The assay is described as follows: Cholinergic receptor muscarinic 1 (CHRM1) small molecule antagonists, cell-based qHTS assay (AID 1963588). Further: nearly all actives have a fitted effect of over 40% in size. A digest of the protocol: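 CHRM1-CHO calcium-flux assay, antagonist mode. Cells were seeded 18 h, dye-loaded 1 h at 37 C and given compound for 5 min at RT, then acetylcholine was added at 50nM. FDSS fluorescence was read 3 min; 15 concentrations, three runs.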
Muscarinic acetylcholine receptor M1 (Homo sapiens), sequence (P11229 whole entry, looked up): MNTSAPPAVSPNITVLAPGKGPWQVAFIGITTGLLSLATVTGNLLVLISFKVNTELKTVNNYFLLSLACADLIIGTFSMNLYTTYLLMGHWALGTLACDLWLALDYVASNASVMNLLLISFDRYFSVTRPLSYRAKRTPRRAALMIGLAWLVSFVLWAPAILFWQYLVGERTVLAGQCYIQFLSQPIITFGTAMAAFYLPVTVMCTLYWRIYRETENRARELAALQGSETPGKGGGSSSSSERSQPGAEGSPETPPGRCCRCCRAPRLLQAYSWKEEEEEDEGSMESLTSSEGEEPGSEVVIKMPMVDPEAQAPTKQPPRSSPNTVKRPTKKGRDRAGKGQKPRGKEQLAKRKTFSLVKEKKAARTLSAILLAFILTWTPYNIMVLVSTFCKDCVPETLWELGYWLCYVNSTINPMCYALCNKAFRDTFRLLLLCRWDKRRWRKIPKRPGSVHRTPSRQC

The target is the same in assay [13]. As to the kind of experiment: Cholinergic receptor muscarinic 1 (CHRM1) small molecule agonists, cell-based qHTS assay (AID 1963589). Further: nearly all actives have a fitted effect of over 35% in size. A digest of the protocol: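 CHO cells stably expressing human CHRM1 were loaded with calcium dye for 1 h at 37 C, then compound was added in agonist mode. Intracellular calcium fluorescence was followed kinetically at 1 s intervals. Fifteen concentrations were tested in three independent runs.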

Assay [14] is described as follows: cAMP Responsive Elements (CRE) small molecule agonists, cell-based qHTS assay (AID 1963590). A digest of the protocol: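 CRE-bla HEK 293T cells, 2,000/well in DMEM with 10% dialyzed FBS and 25 mM HEPES, pre-incubated 18 h at 37 C, then exposed to compound 3 h at 37 C. Beta-lactamase reporter read with LiveBLAzer B/G FRET substrate after 2 h at room temperature.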

Assay [15] can be described thus: cAMP Responsive Elements (CRE) small molecule antagonists, cell-based qHTS assay (AID 1963591; active means well fitted inhibition curve with a large enough effect in the signal ratio in the repeat runs, not every such curve was filed as active; the % refers to the signal ratio). A digest of the protocol:
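CRE-bla HEK293T cells plated 18 h, then given compound plus NKH477 at 0.25 uM final for 3 h at 37C. Beta-lactamase reporter read with LiveBLAzer B/G FRET substrate after 2 h at room temperature.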

Assay [16] addresses Beta-2 adrenergic receptor (Homo sapiens) (UniProt P07550). As to the kind of experiment: Adrenergic beta2 receptor (ADRB2) small molecule antagonists, cell-based qHTS assay (AID 1963592). Further: series mostly up to about 92 µM; nearly all actives have a fitted effect of over 50% in size. The method, boiled down:
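Cells (CHO, stable ADRB2 overexpression) incubated 18-20hr at 37C; compounds added from DMSO; agonist mix (1nM isoproterenol, 100uM IBMX, 25uM Ro-20-1724) added; 0.5hr RT; d2-cAMP and anti-cAMP-cryptate added; 1hr RT; 665/615 nm read.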

The target is the same in assay [17]. The assay is described as follows: Adrenergic beta2 receptor (ADRB2) small molecule agonists, cell-based qHTS assay (AID 1963593).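 Further: CHO cells stably overexpressing human ADRB2.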 The method, boiled down:
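CHO cells stably over-expressing ADRB2 were plated overnight at 37C, then dosed with compounds plus a stimulation mix containing 100uM IBMX and 25uM Ro-20-1724 for 0.5hr at room temperature. cAMP was measured by HTRF competition, 1hr.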

Assay [18] has as its target D(2) dopamine receptor (Homo sapiens) (UniProt P14416). The assay is described as follows: Dopamine D2 receptor (DRD2) small molecule agonists, cell-based qHTS assay (AID 1963594). Further: nearly all actives have a fitted effect of over 35% in size. The method, boiled down:
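cAMP accumulation in DRD2-HEK293 cells measured by HTRF after 1 h detection; compounds added 10 min before NKH477 (200nM […]) forskolin-analogue stimulation, 30 min at room temperature, with Ro20-1724 present at 0.1 mM final.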

Assay [19] has the same target. The assay is described as follows: Dopamine D2 receptor (DRD2) small molecule antagonists, cell-based qHTS assay (AID 1963595; active means well fitted inhibition curve with a large enough effect in the signal ratio in the repeat runs, with a control signal flat; the % refers to the signal ratio; further: potency means the concentration at half of the fitted maximal effect). A digest of the protocol:
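Antagonist mode in DRD2-HEK293 cells: after compound addition with 0.1 mM Ro20-1724, cells received quinpirole (12 nM) and NKH477 (200 nM) for 30 min at room temperature; HTRF cAMP read after 1 h detection.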

A short description of assay [20]: Nuclear factor erythroid 2-related factor 2/antioxidant responsive element (Nrf2/ARE) small molecule agonists: luciferase reporter gene qHTS assay in human keratinocytes (AID 1919969). Further: nearly all actives have a fitted effect of over 35% in size. Further: potency means the concentration at half of the fitted maximal effect.

Results filed as inconclusive are left out. Activity calls are given as the source filed them. Unless noted, the call rests on the fitted dose curve.

D(2) dopamine receptor (Homo sapiens), sequence (P14416 whole entry, looked up): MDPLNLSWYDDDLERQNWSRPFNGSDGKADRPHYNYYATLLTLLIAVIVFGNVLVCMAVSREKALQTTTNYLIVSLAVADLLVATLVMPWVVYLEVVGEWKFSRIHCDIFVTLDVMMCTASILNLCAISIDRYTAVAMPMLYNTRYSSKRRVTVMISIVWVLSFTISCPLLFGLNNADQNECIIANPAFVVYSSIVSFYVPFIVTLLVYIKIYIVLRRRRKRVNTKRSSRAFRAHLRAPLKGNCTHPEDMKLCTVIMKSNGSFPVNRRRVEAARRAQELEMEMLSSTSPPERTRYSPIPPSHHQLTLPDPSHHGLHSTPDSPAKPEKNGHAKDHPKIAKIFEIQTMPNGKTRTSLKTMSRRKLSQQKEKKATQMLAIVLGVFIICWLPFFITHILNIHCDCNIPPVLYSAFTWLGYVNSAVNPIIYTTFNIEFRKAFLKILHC
Beta-2 adrenergic receptor (Homo sapiens), sequence (P07550 whole entry, looked up): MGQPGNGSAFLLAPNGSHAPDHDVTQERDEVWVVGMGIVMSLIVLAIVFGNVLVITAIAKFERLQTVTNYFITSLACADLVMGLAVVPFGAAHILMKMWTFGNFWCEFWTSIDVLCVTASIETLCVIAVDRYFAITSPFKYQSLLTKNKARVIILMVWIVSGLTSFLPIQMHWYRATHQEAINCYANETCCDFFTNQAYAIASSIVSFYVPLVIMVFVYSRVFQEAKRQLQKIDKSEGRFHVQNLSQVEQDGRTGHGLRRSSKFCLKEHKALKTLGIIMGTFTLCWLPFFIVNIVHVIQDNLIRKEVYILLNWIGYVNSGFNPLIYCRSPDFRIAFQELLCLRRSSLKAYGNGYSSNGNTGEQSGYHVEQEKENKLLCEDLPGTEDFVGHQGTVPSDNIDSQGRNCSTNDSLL
KiSS-1 receptor (Homo sapiens), sequence (Q969F8 whole entry, looked up): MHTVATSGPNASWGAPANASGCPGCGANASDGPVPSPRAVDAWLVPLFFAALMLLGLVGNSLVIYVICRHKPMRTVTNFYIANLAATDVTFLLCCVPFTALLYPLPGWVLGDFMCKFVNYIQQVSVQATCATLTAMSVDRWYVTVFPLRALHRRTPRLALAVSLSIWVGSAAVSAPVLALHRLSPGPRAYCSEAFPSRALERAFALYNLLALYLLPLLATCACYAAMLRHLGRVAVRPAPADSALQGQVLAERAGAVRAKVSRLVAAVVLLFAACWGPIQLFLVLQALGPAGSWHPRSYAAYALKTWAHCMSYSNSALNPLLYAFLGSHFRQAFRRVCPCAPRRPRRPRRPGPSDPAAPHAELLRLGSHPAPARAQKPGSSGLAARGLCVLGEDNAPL

With `c1ccc2sc(SN3CCOCC3)nc2c1`, the Potency entry in assay [1], in assay [2], in assay [3], in [4], in assay [5] and in [6] was “inactive” each time. In addition, the Potency result in [7], in assay [8], in assay [9], in assay [10], in assay [11] and in assay [12] was “inactive” in each case. Moreover, the Potency result in [13], in assay [14], in assay [15], in assay [16], in assay [17] and in [18] was “inactive” in each case. Besides, the Potency entry in assay [19] is “inactive”.

Take `O=C1C=CC(=O)N1c1ccc(Cc2ccc(N3C(=O)C=CC3=O)cc2)cc1`: the Potency in assay [1] is 27.3 µM (active); in [20] it was 9.69 µM (active); in [6] it was 16.2 µM (active); in assay [10], 37.5 µM (active); in [11] it was 43.6 µM (active); in assay [19], 4.33 µM (active). The Potency result in assay [3] and in [4] was “inactive” throughout.

Regarding `C1CCOC1`, the Potency entry in [1], in assay [2], in assay [3], in assay [4], in assay [5] and in assay [6] was “inactive” in each case. Besides, the Potency entry in assay [7], in [8], in assay [9], in assay [10], in [11] and in [12] was “inactive” each time. Besides, the Potency result in assay [13], in assay [14], in assay [15], in assay [16], in [18] and in assay [19] was “inactive” each time.

As for `CC(C)CCCC(C)CC=O` (configuration not stated), the Potency result in [1], in assay [20], in assay [4], in assay [5], in assay [6] and in [7] was “inactive” each time. For the same compound, the Potency result in assay [8], in assay [9], in assay [12], in assay [14], in [15] and in assay [16] was “inactive” each time. The Potency entry in assay [18] and in assay [19] was “inactive” throughout.

As to `CCOC(C)OCC`, the Potency result in assay [1], in assay [20], in [3], in [6], in [7] and in assay [10] was “inactive” in each case. The Potency result in assay [11], in assay [12], in assay [13], in assay [14], in assay [15] and in assay [16] was “inactive” each time. Also, the Potency entry in [17], in assay [18] and in [19] was “inactive” each time.

`Cc1c[nH]c(=O)[nH]c1=O`: the Potency entry in assay [1], in [2], in [3], in assay [4], in assay [5] and in assay [6] was “inactive” each time. In addition, the Potency result in assay [7], in assay [8], in assay [9], in assay [10], in assay [11] and in [12] was “inactive” each time. For the same compound, the Potency result in assay [13], in [14], in assay [15], in [16], in assay [17] and in assay [19] was “inactive” in each case.
